Screen size: about 400,000 compounds; about 2,100 (0.53%) were called active. Inconclusive results (about 14%) are left out. This is one part of a sample in which actives are shown more often than they occur. No rule for the calls is given here.

Sequence of Ataxin-2 (Homo sapiens) (Q99700 whole entry): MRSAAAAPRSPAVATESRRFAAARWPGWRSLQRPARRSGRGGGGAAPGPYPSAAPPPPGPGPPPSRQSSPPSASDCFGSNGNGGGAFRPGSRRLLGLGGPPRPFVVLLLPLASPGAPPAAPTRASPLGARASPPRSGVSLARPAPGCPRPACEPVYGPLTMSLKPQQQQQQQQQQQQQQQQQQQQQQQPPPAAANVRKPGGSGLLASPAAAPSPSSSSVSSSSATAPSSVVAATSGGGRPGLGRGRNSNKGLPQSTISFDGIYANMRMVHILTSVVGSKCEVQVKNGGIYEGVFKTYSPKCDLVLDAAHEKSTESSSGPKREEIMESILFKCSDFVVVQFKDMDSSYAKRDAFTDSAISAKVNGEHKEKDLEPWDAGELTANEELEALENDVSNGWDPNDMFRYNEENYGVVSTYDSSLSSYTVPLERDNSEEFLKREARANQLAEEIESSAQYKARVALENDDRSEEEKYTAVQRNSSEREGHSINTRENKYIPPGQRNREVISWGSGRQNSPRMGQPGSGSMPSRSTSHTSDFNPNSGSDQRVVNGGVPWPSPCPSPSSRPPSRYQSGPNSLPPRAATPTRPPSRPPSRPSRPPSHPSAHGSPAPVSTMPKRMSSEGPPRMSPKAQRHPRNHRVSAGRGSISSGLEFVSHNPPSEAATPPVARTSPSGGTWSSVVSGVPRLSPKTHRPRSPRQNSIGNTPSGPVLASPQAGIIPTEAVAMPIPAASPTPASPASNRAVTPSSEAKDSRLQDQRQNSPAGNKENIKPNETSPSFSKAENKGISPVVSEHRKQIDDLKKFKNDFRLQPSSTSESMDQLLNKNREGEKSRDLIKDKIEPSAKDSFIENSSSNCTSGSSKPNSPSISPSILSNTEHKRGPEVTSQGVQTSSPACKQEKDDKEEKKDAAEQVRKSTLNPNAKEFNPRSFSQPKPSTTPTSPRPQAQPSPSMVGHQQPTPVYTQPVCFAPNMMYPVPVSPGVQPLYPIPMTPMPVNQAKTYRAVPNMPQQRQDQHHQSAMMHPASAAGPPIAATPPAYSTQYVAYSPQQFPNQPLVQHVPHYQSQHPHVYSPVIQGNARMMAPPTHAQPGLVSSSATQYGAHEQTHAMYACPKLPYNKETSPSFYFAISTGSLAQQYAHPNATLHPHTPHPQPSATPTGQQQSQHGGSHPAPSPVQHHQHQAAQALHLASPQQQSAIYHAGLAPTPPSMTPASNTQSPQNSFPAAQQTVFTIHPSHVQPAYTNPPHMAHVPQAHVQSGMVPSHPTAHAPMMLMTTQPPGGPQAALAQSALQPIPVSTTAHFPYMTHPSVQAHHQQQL

The assay concerns the target Ataxin-2 (Homo sapiens) (UniProt Q99700). Kind of assay: qHTS for Inhibitors of ATXN expression. It counts as functional. In general terms: In qHTS, concentration-response curves come from the screen itself.
With `CCN(C(=O)COC(=O)c1cccc(S(=O)(=O)N(C)C)c1)c1c(N)n(Cc2ccccc2)c(=O)[nH]c1=O`, the Potency entry is “inactive”.

Regarding `CCOc1ccc(C2C=C(c3cccc(OC)c3)Nc3nnnn32)cc1` (stereo not given), the Potency result was “inactive”.

As to `CCc1ccc(NC(=O)COc2ccc(/C=C(/C#N)c3nc4ccccc4[nH]3)cc2OC)cc1`, the Potency result is “inactive”.

Regarding `CCCCCC(=O)N[C@@H](c1ccccc1)[C@@H](O)C(=O)O[C@H]1C[C@@]2(O)[C@@H](OC(=O)c3ccccc3)C3[C@](C)(C(=O)[C@H](OC(C)=O)C(=C1C)C2(C)C)[C@@H](O)C[C@H]1OC[C@@]31OC(C)=O` (stereo not given in full), the Potency is 6.31 µM (active). The figure for `Cc1ccc(CSc2nc(-c3ccccc3C)nc3c2Cc2c(CO)cnc(C)c2O3)cc1` is 28.2 µM (active); for `COc1ccc(CNc2cc(C)nc3ccc(OC)cc23)cc1` it is “inactive”; for `CC(C)OC(=O)CSc1nnc(COc2ccc([N+](=O)[O-])cc2)n1C` it is “inactive”. For the compound `Cc1cc(/C=N/NC(=O)Cn2c3ccccc3c(=O)c3ccccc32)c(C)n1-c1ccc(Cl)cc1`, the Potency entry is “inactive”. The entry for `O=[N+]([O-])c1ccc(/C=N/Nc2ncc(-c3ccccc3)cn2)cc1` is “inactive”; for `Cc1ccc(NC(=O)CSc2cccc3cccnc23)c(C)c1` it is 39.8 µM (active). For `CC1C(C#N)=C(SCC(N)=O)N=C2CC(C)(C)CC(O)=C21` (stereo not given), the Potency entry was “inactive”. The figure for `Cc1cccc2nc(-c3ccccn3)c(Nc3ccc(F)cc3)n12` is 20 µM (active); for `CCc1cc(=O)oc2c(CNCc3ccc(OC)cc3OC)c(O)c(Cl)cc12` it is “inactive”; for `CN1CCN(c2ccc(NC(=O)c3ccc(-c4ccc(Cl)cc4)o3)cc2)CC1` it is 25.1 µM (active).

In the case of `c1ccc2c3c(c(CN4CCCC4)cc2c1)COC3`, the Potency entry was “inactive”. For the compound `CC(C)CC(NC(=O)OCc1ccccc1)C(=O)NC(Cc1ccccc1)C(=O)CCl` (stereo not given), the Potency is 9.47 µM (active).

`Cc1cnc(C(=O)OCC(=O)Nc2cccc3ccccc23)cn1`: the Potency result was “inactive”. Take `Cc1ccc(S(=O)(=O)N[C@H](C(=O)Oc2ccc3c(C(F)(F)F)cc(=O)oc3c2)c2ccccc2)cc1`: the Potency entry is “inactive”.

Consider `Cc1ccc(C2=CC(c3ccc(Cl)cc3)n3nc(-c4ccc(C)cc4)nc3N2)cc1` (stereo not given), for which the Potency result was “inactive”. `COc1cccc(NC(=O)N2CCCC2C(=O)NCc2ccccc2F)c1` (stereo not given): the Potency entry is “inactive”.

Consider `CCOC(=O)N1CCC(NS(=O)(=O)c2ccc(C)cc2)CC1`, for which the Potency entry was “inactive”. Regarding `O=C(O)/C=C/C(=O)NNc1ccc([N+](=O)[O-])cc1`, the Potency was 13.4 µM (active). The same measure for `CC(=O)Nc1ccc(S(=O)(=O)NC(C)C(=O)NCC(c2ccco2)N2CCCCC2)cc1` (stereo not given): “inactive”; for `Cc1ccc(C)c(OC(C)C(=O)Nc2ccc(S(=O)(=O)Nc3nccs3)cc2)c1` (stereo not given): “inactive”. The same measure for `CCCC(=O)NCn1nnc(-c2ccc(Cl)cc2)n1`: “inactive”. The figure for `COC(=O)c1[nH]c2ccc(Br)cc2c1NC(=O)C(C)N1CCN(C2CCCCC2)CC1` (stereo not given) is 39.8 µM (active); for `O=c1oc2c(O)cccc2cc1-c1nc2ccccc2[nH]1` it is “inactive”. On to `CCOC(=O)Nc1ccc2c(c1)C(=NNC(N)=S)c1ccccc1-2`, for which the Potency was 31.6 µM (active). With `CNC(=O)/C(C#N)=C/c1ccc(-c2ccc(Cl)cc2)o1`, the Potency entry was “inactive”. The same measure for `CCOc1ccc(C(=O)COC(=O)Cn2cnc3c2c(=O)n(C)c(=O)n3C)cc1`: “inactive”; for `CC(=O)C1CCC2C3CC=C4CC(SC(=N)N)CCC4(C)C3CCC12C` (stereo not given): 37.7 µM (active); for `Cc1csc(NC(=O)c2c(-c3ccccc3)noc2C)n1`: “inactive”. With `O=C(C1=NN(c2ccccc2)C2C(=O)N(c3ccccc3Cl)C(=O)C12)c1ccccc1` (stereo not given), the Potency entry was “inactive”. The entry for `Cc1nn(CC(=O)NCCCN2CCCCC2)c(=O)c2cccn12` is “inactive”; for `CCn1c2ccccc2c2cc(CN3CCOc4ccc(C(O)c5cccnc5)cc4C3)ccc21` (stereo not given) it is 31.6 µM (active); for `COc1ccc(O)c(C(=O)c2coc(=N)c(C(=O)Nc3ccc(SC(F)F)cc3)c2)c1` it is “inactive”. The entry for `CCOc1ccc(CCNC(=O)C2CC(=O)N(Cc3ccc(OC)cc3)C2)cc1OCC` (stereo not given) is “inactive”; for `O=c1oc2c(CN3CCOCC3)c(O)ccc2cc1-c1ccccc1` it is “inactive”; for `Cn1c(C(=O)O)cc2c(=O)n3ccccc3nc21` it is “inactive”.

As to `COc1cc(C2CC(c3cccs3)=NN2C(=O)CCl)ccc1OC(F)F` (stereo not given), the Potency was 39.8 µM (active). Take `O=C(NC1CCCCC1)Sc1ccc(Cl)cc1`: the Potency is 35.5 µM (active). For the compound `C=CCn1c(N)c(C(=O)NCC2CCCO2)c2nc3ccccc3nc21` (stereo not given), the Potency entry is “inactive”. The entry for `CC1=C(C)C(C)=C(C#N)C(=C(C#N)C#N)N1` is “inactive”. The same measure for `CN(C)CCCN(C(=O)/C=C/c1cccs1)c1nc2ccc(F)cc2s1`: 39.8 µM (active); for `COc1ccc(Cl)cc1NC(=O)CCS(=O)(=O)c1cccc2nonc12`: “inactive”; for `CC(CCCC(C)(C)O)NC(=O)c1ccc(OC2CCN(C(=O)C3CC3)CC2)cc1` (stereo not given): “inactive”. Regarding `Cn1c(N)c(C(=O)CN2CCc3ccccc3C2)c(=O)n(C)c1=O`, the Potency entry is “inactive”. The entry for `CCCCC(C(=O)NC(C)c1ccccc1)C(=O)NC(C)c1ccccc1` (stereo not given) is “inactive”. The figure for `C=CC[C@H](CC(=O)N(CCO)Cc1ccccc1)C(=O)NC[C@@H](OC(=O)[C@@H](CC=C)Cc1ccc(F)cc1)c1ccccc1` is 28.2 µM (active); for `N#C/C(=C\c1cccnc1)c1nc2ccccc2[nH]1` it is “inactive”.

Regarding `O=C(c1cnn(C(=O)c2ccco2)c1)c1ccccc1O`, the Potency entry was “inactive”.

On to `COc1ccc(-n2nc(C(=O)NCC(=O)Nc3ccc(F)cc3)c3ccccc3c2=O)cc1`, for which the Potency result is “inactive”. In the case of `COc1ccc(OC)c(N/C=C/C(=O)c2ccc(OC)c(OC)c2)c1`, the Potency entry was “inactive”. The same measure for `CC(C)(C)C(=O)NC(=S)NNC(=O)c1sc2ccccc2c1Cl`: 31.6 µM (active).

For `Cn1c(/C=C(\C#N)C(N)=S)ccc1-c1ccc(Br)cc1`, the Potency is 11.2 µM (active). For `Cc1cc(NC(=O)Nc2ccc(OCc3ccccc3)cc2)n(C)n1`, the Potency result is “inactive”. The same measure for `COc1cc2nc(N3CCN(c4cc(C)ccc4C)CC3)nc(N)c2cc1OC`: 39.8 µM (active); for `CCc1ccc(N(C(=O)c2ccco2)C(C(=O)NC2CCCC2)c2ccncc2)cc1` (stereo not given): “inactive”. Regarding `Oc1c(Cl)cc(Cl)cc1/C=N\c1cc(C(F)(F)F)ccc1N1CCc2ccccc2C1`, the Potency entry is “inactive”. Take `CC(=O)Oc1cc2oc(=O)cc(C)c2cc1OC(C)=O`: the Potency entry was “inactive”. For `C[C@H]1CN([C@@H](C)CO)S(=O)(=O)c2ccc(Br)cc2O[C@@H]1CN(C)Cc1cccc(F)c1`, the Potency was 25.1 µM (active). With `Cc1cc2nc3c(=O)n(CCc4ccccc4)c(=O)[nH]c3nc2cc1N`, the Potency entry was “inactive”.

Consider `COC(=O)/C=C/c1sc2nc(C)cc(C)c2c1/N=C/N(C)C`, for which the Potency entry was “inactive”. The entry for `O=C(CC(=O)N/N=C/c1ccc(C(=O)O)cc1)NCCc1ccccc1` is “inactive”; for `N#Cc1c(N)n(CCNC(=O)c2ccccc2)c2nc3ccccc3nc12` it is “inactive”. The same measure for `CC(=O)Nc1ccc(S(=O)(=O)N2CCN(C(=O)C3COc4ccccc4O3)CC2)cc1` (stereo not given): “inactive”; for `COc1ccc2oc(=O)c(C(=O)NC3CCCCCC3)cc2c1`: “inactive”; for `CCCN(CCC)Cc1c(C(=O)N/N=C/C(C)=C\c2ccco2)nnn1-c1nonc1N`: 25.1 µM (active).

For the compound `O=C(CSC1=NCCN1)NC(c1ccccc1)c1ccccc1`, the Potency entry is “inactive”.

In the case of `COc1ccc(-c2nn(-c3ccccc3)cc2/C=C(\CC(=O)O)c2nc3ccccc3s2)cc1OC`, the Potency result is “inactive”. The entry for `Cc1ccc(NC(=O)COC(=O)c2c[nH]c3ccccc23)cc1C` is “inactive”. For the compound `CCc1nnc(NS(=O)(=O)c2ccc(Nc3ccc([N+](=O)[O-])c4nonc34)cc2)s1`, the Potency is 17.8 µM (active). Regarding `O=C(COC(=O)c1c(F)cccc1F)NC(=O)NCc1ccccc1`, the Potency result was “inactive”.

`CCc1cc2c(-c3ccccc3)cc(=O)oc2c2c1OCN(Cc1ccc(C)cc1)C2`: the Potency result was “inactive”. `CCCCCn1c(N)c(C#N)c2nc3ccccc3nc21`: the Potency result is “inactive”. The same measure for `COc1ccc2c(c1)C(=O)N(c1ccc(C)cc1C)C(=O)C2`: 35.5 µM (active); for `CC[C@@H]1C(c2ccccc2)=NN(c2ccc(Br)cc2)[C@H]1C(=O)N1CCOC1=O`: “inactive”; for `Cc1cccc2cc3c(N)c(C(=O)N4CCc5ccccc54)sc3nc12`: “inactive”. Consider `CSc1ccccc1NC(=O)c1cc(-c2cccnc2)nc2ccc(Br)cc12`, for which the Potency is 42.3 µM (active).

`CNC(=O)/C(C#N)=C/c1c(N2CCN(c3ccccc3)CC2)nc2c(C)cccn2c1=O`: the Potency result was “inactive”. As for `CCOC(=O)c1cc2c(=O)n3ccccc3nc2n(Cc2ccco2)/c1=N/C(=O)c1cccc(OC)c1`, the Potency entry was “inactive”. Turning to `CCc1ccc(-c2cc(C(F)(F)F)n3nc(C(=O)Nc4cnn(Cc5ccccc5C)c4)cc3n2)s1`, the Potency entry is “inactive”. The entry for `Cc1ccc2nc3c(cc2c1)c(C)nn3-c1ccccc1` is “inactive”; for `O=C(NC(Cc1ccccc1)C(=O)Oc1ccc2c(C(F)(F)F)cc(=O)oc2c1)OCc1ccccc1` (stereo not given) it is “inactive”. The same measure for `O=C(CSc1nccc(-c2cccs2)n1)Nc1cccc(Cl)c1Cl`: “inactive”; for `Cc1cc(NC(=O)CSc2nc3c(cc2C#N)CCCC3)no1`: “inactive”; for `N#CC1=C(N)Oc2ccc3ccccc3c2C1c1cccnc1` (stereo not given): 12.6 µM (active). The same measure for `CC(C)C(NC(=O)c1c(F)cccc1F)C(=O)NCCc1ccc(S(N)(=O)=O)cc1` (stereo not given): “inactive”. As to `CCN(CC(=O)Nc1ccc(NC(C)=O)cc1)C(=O)CSC(=S)N1CCCC1`, the Potency was 3.55 µM (active). For the compound `N#Cc1ccc(NC(=O)CSc2nc3nc(O)cc(O)c3s2)cc1`, the Potency result is “inactive”.

`Cc1ccc(-n2nc(C)c(C(=O)NCCCN3CCN(c4ccc(F)cc4)CC3)c2-n2cccc2)cc1`: the Potency is 25.1 µM (active). With `Cc1c(-c2ccc(Cl)cc2)c(=O)oc2c(CN3CCN(CCO)CC3)c(O)ccc12`, the Potency result is “inactive”. As to `Cc1c(CC(=O)N2CCN(C(=O)C3COc4ccccc4O3)CC2)c(=O)oc2c(C)c(O)ccc12` (stereo not given), the Potency entry is “inactive”. The same measure for `CC(=O)Nc1ccc(CN2CCN(C3CCCCC3)C(CCO)C2)cc1` (stereo not given): “inactive”; for `COc1ccc(C(CCN2CCCC(C)C2)c2c(OC)cc(OC)c3c(-c4ccccc4)cc(=O)oc23)cc1` (stereo not given): 31.6 µM (active); for `Cc1ccc2nc(Cl)c(C#N)cc2c1`: “inactive”.

With `Cn1nc(-c2ccccn2)nc2c(=O)n(C)c(=O)nc1-2`, the Potency was 17.8 µM (active). As to `C=CCC[C@@H](Cc1ccc(F)cc1)C(=O)OC[C@H](Cc1c[nH]c2ccccc12)NC(=O)[C@@H](CC=C)CC(=O)NCCO`, the Potency is 39.8 µM (active). As for `CC1=C(C)C(=O)N(C(C)CCc2ccccc2)C1=O` (stereo not given), the Potency entry was “inactive”. The same measure for `Cc1ccccc1NC(=O)c1nn(C)c(C(=O)Nc2ccccc2C)c1[N+](=O)[O-]`: “inactive”.
